Here are results for 35 molecules from PubChem BioAssay (Tox21).

Each structure is given as a SMILES string. Values without a mark were called inactive. Results filed as inconclusive are left out. Calls of active or inactive are those of the source. Unless noted, calls come from the whole dose curve; as a rule, active = well fitted curve in the direction sought with a large enough effect in the repeat runs; inconclusive = weak or mixed curves; inactive = no such curve, though single readings can be large; an effect the other way counts as inactive or inconclusive.
% is set by controls: 0 for no effect and ±100 for the full control effect.

Chain of Androgen receptor (Homo sapiens) (P10275 whole entry, looked up): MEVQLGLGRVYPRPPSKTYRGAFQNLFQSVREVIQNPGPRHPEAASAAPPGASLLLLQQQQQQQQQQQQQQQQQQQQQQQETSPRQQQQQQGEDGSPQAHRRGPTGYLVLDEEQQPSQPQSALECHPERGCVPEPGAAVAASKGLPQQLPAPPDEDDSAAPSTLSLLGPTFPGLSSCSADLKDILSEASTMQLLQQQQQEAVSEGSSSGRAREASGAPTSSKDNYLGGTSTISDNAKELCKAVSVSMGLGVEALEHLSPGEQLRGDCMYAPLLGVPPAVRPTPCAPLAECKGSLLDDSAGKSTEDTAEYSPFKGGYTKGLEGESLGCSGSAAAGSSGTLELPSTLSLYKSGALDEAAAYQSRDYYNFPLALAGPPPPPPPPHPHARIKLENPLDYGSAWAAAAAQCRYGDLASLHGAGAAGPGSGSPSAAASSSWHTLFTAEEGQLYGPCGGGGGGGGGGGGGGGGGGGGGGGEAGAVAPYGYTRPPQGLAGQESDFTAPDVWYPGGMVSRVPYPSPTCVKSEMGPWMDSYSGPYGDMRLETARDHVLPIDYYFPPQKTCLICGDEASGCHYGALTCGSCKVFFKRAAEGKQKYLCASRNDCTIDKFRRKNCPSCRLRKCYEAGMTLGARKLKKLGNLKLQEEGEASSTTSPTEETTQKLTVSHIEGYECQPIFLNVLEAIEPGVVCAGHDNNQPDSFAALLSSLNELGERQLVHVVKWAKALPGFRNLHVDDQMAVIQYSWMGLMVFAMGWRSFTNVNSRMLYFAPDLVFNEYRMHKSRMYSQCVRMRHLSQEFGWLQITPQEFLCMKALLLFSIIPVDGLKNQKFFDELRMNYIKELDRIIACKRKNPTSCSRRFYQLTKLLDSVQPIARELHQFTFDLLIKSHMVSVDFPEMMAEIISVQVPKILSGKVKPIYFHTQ

System in the first assay: not listed separately
The assay can be described thus: qHTS assay to identify small molecule agonists of the estrogen receptor beta (ER-beta) signaling pathway - cell viability counter screen (AID 1259380). Note: nearly all actives have a fitted effect of over 30% in size. Note: potency is the fitted concentration of half-maximal effect. Conditions: ER-beta-bla HEK293T viability, CellTiter-Glo luminescence, 16 h; series mostly up to 92.4 µM; activity change, negative = cytotoxicity: at the top concentration. The method, boiled down:
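HEK293T ER-beta-UAS-bla; 2% CS-FBS; 6 hr pre-plate, 16 hr cpd at 37C/5% CO2; LiveBLAzer read first, then CellTiter-Glo 30 min RT, luminescence.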
A general note: In qHTS, concentration-response curves come from the screen itself.
For `CCCc1ccc(OC)cc1`, the “activity change, negative = cytotoxicity” value was 10.1%.

`Cc1nc(C)c(C)nc1C`: the “activity change, negative = cytotoxicity” value was -14.4%.

For `CC(CCl)OC(C)CCl` (stereo unspecified), the “activity change, negative = cytotoxicity” value is 0.301%.

On to `O=C(O)c1ccccc1-n1cc(C(=O)O)c(=O)c2cc(Nc3c(F)cc(F)cc3Cl)c(Cl)cc21`, for which the “activity change, negative = cytotoxicity” value was 13.7%.

In the case of `CCCCCCCCCCCCCCCCC(=O)O`, the “activity change, negative = cytotoxicity” value was -1.79% [at 42.5 µM].

Consider `CCCC1CCCC(=O)O1` (stereo unspecified), for which the “activity change, negative = cytotoxicity” value was -6.17%.

Take `N#C[C@@H]1CC(F)(F)CN1C(=O)CNC1CC2CCC(C1)N2c1ncccn1` (stereo partly specified): the “activity change, negative = cytotoxicity” value was -0.901%.

`CC(=O)Nc1ccn(C2COC(COC(=O)c3ccccc3)O2)c(=O)n1` (stereo unspecified): the “activity change, negative = cytotoxicity” value was -0.141% [at 42.5 µM].

In the case of `CC1(C)CC(O)CC(C)(C)N1[O]`, the “activity change, negative = cytotoxicity” value was -0.492%.

`O=C(Nc1ccc2c(c1)Cc1ccccc1-2)C(F)(F)F`: the “activity change, negative = cytotoxicity” value is -10.6%.

`CCCCCCCCS`: the “activity change, negative = cytotoxicity” value was 10.7%.

As for `CC/C=C/CCO`, the “activity change, negative = cytotoxicity” value was -15.1%.

As for `CC/C=C\CCO`, the “activity change, negative = cytotoxicity” value was 1.07%.

For the molecule `CC(C)Cc1nccs1`, the “activity change, negative = cytotoxicity” value is -9.84%.

In the case of `O=C1CCCN1CCO`, the Potency is 43.3 µM (active).

Take `C=CCCC`: the “activity change, negative = cytotoxicity” value was 0.0138%.

Regarding `CCCCCO`, the “activity change, negative = cytotoxicity” value was 6.32%.

On to `S=c1[nH][nH]c(=S)s1`, for which the “activity change, negative = cytotoxicity” value was -5.73%.

For `C1CCN(CN2CCCCC2)CC1`, the “activity change, negative = cytotoxicity” value was 4.65%.

As to `CC(C)(C)NCC(O)COc1ccc(NC(=O)NC2CCCCC2)cc1` (stereo unspecified), the “activity change, negative = cytotoxicity” value was -0.261% [at 42.5 µM].

As for `CC(=O)c1ccc(Cl)c(Cl)c1Cl`, the “activity change, negative = cytotoxicity” value is -3.73%.

The next assay addresses Androgen receptor (Homo sapiens) (UniProt P10275). Briefly: qHTS assay to identify small molecule agonists of the androgen receptor (AR) signaling pathway in the presence of an antagonist (AID 1259381; calls by dose curve; note: nearly all actives have a fitted effect of over 15% in size). To be noted: MDA-kb2 MMTV-luciferase, AR agonist + nilutamide, 16 h; series mostly up to 92.4 µM; activation: at the top concentration. A digest of the protocol: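 MDA-kb2 cells, 3,000/well, rested 5hr at 37C/0% CO2 → nilutamide 3.0uM final or buffer → compounds, 15 conc. → 16hr at 37C → ONE-Glo, 30min RT → luminescence.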
Turning to `O=C(c1ccc(Cl)cc1)c1ccc(Cl)cc1`, the “activation” value is 2.26%.

Regarding `O=C(Nc1ccccc1)c1cc([N+](=O)[O-])ccc1Cl`, the “activation” value is -2.32%.

For `NC(=O)c1ccccc1C(N)=O`, the “activation” value is 0.187%.

For the molecule `CCCc1ccc(OC)cc1`, the “activation” value was -0.0041%.

Consider `Cc1nc(C)c(C)nc1C`, for which the “activation” value was -0.865%.

Consider `CCCCCCCCCCCCCCCCC(=O)O`, for which the “activation” value was 7.01% [at 42.5 µM].

Take `N#C[C@@H]1CC(F)(F)CN1C(=O)CNC1CC2CCC(C1)N2c1ncccn1` (stereo partly specified): the “activation” value is 0.0014%.

System in another assay: not listed separately
Briefly: qHTS assay to identify small molecule antagonists of the estrogen receptor beta (ER-beta) signaling pathway - cell viability counter screen (AID 1259382).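 Note: HEK293T cells carrying ER-beta-UAS-bla reporter stimulated with estradiol; nearly all actives have a fitted effect of over 55% in size.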 Conditions: ER-beta-UAS-bla HEK293T viability, CellTiter-Glo luminescence, 16 h; series mostly up to 92.4 µM; activity change, negative = cytotoxicity: at the top concentration. A digest of the protocol: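 Cells: ER-beta-UAS-bla HEK293T, 2,000/well, 2% CS-FBS, 6 hr settle. Cpd + E2 (1nM final), 16 hr, 37C/5% CO2. Bla FRET substrate 2 hr RT, then CellTiter-Glo 30 min RT, luminescence.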
As to `CCOc1ccccc1O`, the “activity change, negative = cytotoxicity” value was 13.1%.

Consider `C=CC(C)CCC=C(C)C` (stereo unspecified), for which the “activity change, negative = cytotoxicity” value is 6.98%.

On to `O=C(c1ccc(Cl)cc1)c1ccc(Cl)cc1`, for which the “activity change, negative = cytotoxicity” value was 1.55%.

Regarding `OCCc1ccncc1`, the “activity change, negative = cytotoxicity” value was 2.34%.

Regarding `O=c1c2ccccc2oc2ccccc12`, the “activity change, negative = cytotoxicity” value was 4.25%.

As for `CCCCCCCCC(=O)OCC(C)OC(=O)CCCCCCCC` (stereo unspecified), the “activity change, negative = cytotoxicity” value was -5.51%.

As to `Cc1c(-c2cccnc2)c2ccccc2n1CCCCC(=O)O`, the “activity change, negative = cytotoxicity” value is -6.18%.

With `O=C(O)c1ccccc1[N+](=O)[O-]`, the “activity change, negative = cytotoxicity” value was 2.1%.

As to `Sc1nc(S)nc(S)n1`, the “activity change, negative = cytotoxicity” value is 3.83% [at 42.5 µM].

For `O=C(Nc1ccccc1)c1cc([N+](=O)[O-])ccc1Cl`, the “activity change, negative = cytotoxicity” value is -0.265%.

For the molecule `CCC(C)CCCC(C)(C)O` (stereo unspecified), the “activity change, negative = cytotoxicity” value is 13%.

With `CC(C)(C(=O)O)c1ccc(C(O)CCCN2CCC(C(O)(c3ccccc3)c3ccccc3)CC2)cc1` (stereo unspecified), the “activity change, negative = cytotoxicity” value is 0.0768% [at 42.5 µM].

For `CCCC(=O)OCc1ccccc1`, the “activity change, negative = cytotoxicity” value was 4.28%.

`Cc1nc(C)c(C)nc1C`: the “activity change, negative = cytotoxicity” value is -24.8%.

In the case of `CC(CCl)OC(C)CCl` (stereo unspecified), the “activity change, negative = cytotoxicity” value was 6.76%.

As to `O=C(O)c1ccccc1-n1cc(C(=O)O)c(=O)c2cc(Nc3c(F)cc(F)cc3Cl)c(Cl)cc21`, the “activity change, negative = cytotoxicity” value is 0.67%.

For the molecule `CCCCCCCCCCCCCCCCC(=O)O`, the “activity change, negative = cytotoxicity” value was -6.2% [at 42.5 µM].

As for `CCCC1CCCC(=O)O1` (stereo unspecified), the “activity change, negative = cytotoxicity” value was -3%.

As for `N#C[C@@H]1CC(F)(F)CN1C(=O)CNC1CC2CCC(C1)N2c1ncccn1` (stereo partly specified), the “activity change, negative = cytotoxicity” value was 3.1%.

On to `CC(=O)Nc1ccn(C2COC(COC(=O)c3ccccc3)O2)c(=O)n1` (stereo unspecified), for which the “activity change, negative = cytotoxicity” value is -7.49% [at 42.5 µM].

In the case of `O=C(Nc1ccc2c(c1)Cc1ccccc1-2)C(F)(F)F`, the “activity change, negative = cytotoxicity” value was -8.7%.

On to `CC/C=C/CCO`, for which the “activity change, negative = cytotoxicity” value is -25.8%.

In the case of `CC(C)Cc1nccs1`, the “activity change, negative = cytotoxicity” value is -12.9%.

For the molecule `C=CCCC`, the “activity change, negative = cytotoxicity” value was -4.48%.

As for `S=c1[nH][nH]c(=S)s1`, the “activity change, negative = cytotoxicity” value is 2%.

With `C1CCN(CN2CCCCC2)CC1`, the “activity change, negative = cytotoxicity” value is -1.93%.

Take `CC(C)(C)NCC(O)COc1ccc(NC(=O)NC2CCCCC2)cc1` (stereo unspecified): the “activity change, negative = cytotoxicity” value was -5.99% [at 42.5 µM].

Turning to `CC(=O)c1ccc(Cl)c(Cl)c1Cl`, the “activity change, negative = cytotoxicity” value is 0.959%.
